The entries come from a sample that favours hits as a whole.
HT1080-NT tox – kills 2HG-producing HT-1080-NT fibrosarcoma cells; actives 1.6% (n = 360,000); Potency, µM (titrated, usually from 46.1 µM), most hits filed as cytotoxic; AID 686970; HT-1080-NT fibrosarcoma viability, CellTiter-Glo ATP luminescence, 48 h;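 further: NT is the 2HG producing partner of a matched IDH1 knockdown line; nearly all actives have a fitted effect of over 55% in size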
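HT-1080-NT fibrosarcoma cells (2HG-overproducing), 750 cells/well in RPMI with 5% FBS, dosed after 2 h and incubated 48 h at 37C. CellTiter-Glo luminescence normalized to DMSO and no-cell wells; concentration-response curves fitted and classed.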
DT40 TDP1 CPT – growth inhibition of DT40 Tdp1-/-;hTDP1 cells with camptothecin (screen for TDP1 inhibitors) | actives 12% (n = 420,000) | Potency, µM (top dose mostly 46.2 µM), most hits filed as inhibitors | chicken DT40 Tdp1-/-;hTDP1 cells + 20 nM CPT, ATP luminescence, 48 h; further: nearly all actives have a fitted effect of over 55% in size
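Chicken DT40 Tdp1-/- cells complemented with human TDP1, 400 cells/well, exposed to compounds plus 20 nM camptothecin for at least 48 h at 37 C; viability read as ATP content by CellTiter-Glo luminescence.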
IL1B secr inh – inhibitors of inflammasome signaling (IL-1 beta secretion). THP-1 LPS/ATP IL-1B secretion, AlphaLISA, 16 h; hits give low values. activity change, % at 57.5 µM. actives 4.7% (n = 360,000). AID 743279; in the data active means activity change below about -50%; inconclusive means mostly about -30% to -49%
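Secreted IL-1B measured by AlphaLISA bead assay after 16 h compound exposure of THP-1 cells; compounds (final up to 57.5 uM) added 1 h before LPS (250 ng/mL) and ATP (1.25 mM) stimulation; lower signal means less secretion.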
HT1080 IDH1KD tx – HT-1080 IDH1 knockdown cell toxicity (counter line); HT-1080 IDH1 knockdown viability, ATP luminescence, 48 h; Potency, µM (top dose mostly 46.1 µM), hits mostly cytotoxic; actives 2% (n = 360,000); AID 686971
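Luminescent ATP read-out (CellTiter-Glo, 10 min at room temperature) after 48 h compound exposure at 37 °C gave viability of IDH1-knockdown HT-1080 cells. Activity was normalised to DMSO and cell-free wells, then fitted as concentration-response curves.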
TDP1 cell noCPT – qHTS for Inhibitors of human tyrosyl-DNA phosphodiesterase 1 (TDP1): qHTS in cells in absence of CPT; DT40 Tdp1-/- hTDP1 cells, no CPT, ATP luminescence, 48 h; Potency, µM (doses to about 46.2 µM), most hits filed as inhibitors; actives 15% (n = 420,000); AID 686978, 2013; further: nearly all actives have a fitted effect of over 55% in size
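A cellular qHTS used chicken DT40 cells lacking endogenous Tdp1 but carrying stably transfected human TDP1. Compounds were applied without camptothecin, and cell growth kinetics were judged by ATP-dependent luminescence after ≥48 hr.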
12-LOX inh – blocks human arachidonate 12S-lipoxygenase | purified 12hLO, xylenol orange hydroperoxide absorbance | Potency, µM (titrated, usually from 108 µM), hits mostly inhibitors | actives 1.1% (n = 580,000)
Target sequence (P18054 whole entry, looked up): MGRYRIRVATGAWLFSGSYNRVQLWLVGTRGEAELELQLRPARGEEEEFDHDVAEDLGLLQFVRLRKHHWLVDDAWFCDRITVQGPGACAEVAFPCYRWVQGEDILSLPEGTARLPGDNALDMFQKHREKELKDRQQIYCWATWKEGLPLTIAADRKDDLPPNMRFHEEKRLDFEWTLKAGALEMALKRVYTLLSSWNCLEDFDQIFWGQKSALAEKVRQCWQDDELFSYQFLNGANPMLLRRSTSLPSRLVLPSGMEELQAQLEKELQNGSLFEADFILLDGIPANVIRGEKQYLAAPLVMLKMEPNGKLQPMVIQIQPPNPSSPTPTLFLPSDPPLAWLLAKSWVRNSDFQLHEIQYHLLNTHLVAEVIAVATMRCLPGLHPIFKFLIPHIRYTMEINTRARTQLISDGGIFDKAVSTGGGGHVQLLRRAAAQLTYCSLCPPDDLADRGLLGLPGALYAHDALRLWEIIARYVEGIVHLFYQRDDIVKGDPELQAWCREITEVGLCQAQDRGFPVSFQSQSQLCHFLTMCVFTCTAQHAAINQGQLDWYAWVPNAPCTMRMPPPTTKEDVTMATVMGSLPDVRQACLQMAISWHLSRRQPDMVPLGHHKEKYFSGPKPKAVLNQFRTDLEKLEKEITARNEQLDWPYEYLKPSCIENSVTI
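Hydroperoxide product was detected by ferrous iron/xylenol orange as the 573 to 405 nm absorbance ratio. Arachidonic acid at 40 uM (final) was turned over for 30 min at room temperature by 150 nM human 12hLO, pH 7.0 Hepes buffer, after 15 min compound preincubation.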
A number is an active result; - = inactive; ? = inconclusive; . = no result given. Unless noted, the call rests on the fitted dose curve; in most records, active means well fitted curve in the direction sought with a large enough effect; inconclusive means small, poorly fitted or top-dose-only effect, or another doubt; inactive means no such curve, though single readings can be large; an effect the other way counts as inactive or inconclusive.

SMILES	HT1080-NT tox	DT40 TDP1 CPT	IL1B secr inh	HT1080 IDH1KD tx	TDP1 cell noCPT	12-LOX inh
CSc1c(Cl)c(Cl)c(Cl)c(Cl)c1Cl	.	.	.	.	.	-
O=C(O)c1ccc2nc(-c3ccccc3)c(-c3ccccc3)nc2c1	-	-	-	-	-	-
CCC(=O)Nc1cccc(-c2cnc3ccccc3n2)c1	-	?	-	-	?	-
Cc1cc(C)c2cc(CN(CCO)C(=O)Nc3ccc(F)cc3)c(=O)[nH]c2c1	-	-	.	-	-	-
Cc1cnc(NC(=O)Cc2ccccc2Cl)s1	-	3.3µM	-	-	3.3µM	-
CN(c1ccccc1)S(=O)(=O)c1ccc(C(=O)Nc2nnc(-c3ccco3)o2)cc1	-	14.6µM	-	?	20.6µM	?
Cc1ccc(S(=O)(=O)N(Cc2cccnc2)C2CC2)cc1F	.	.	.	.	.	-
O=C(N(c1ccccc1)c1ccccc1)N(c1ccccc1)c1ccccc1	-	?	-	-	20.6µM	-
O=C(C1CN(C(=O)c2nn(-c3ccccc3)c(=O)c3ccccc23)c2ccccc2O1)N1CCCCC1 (stereo not drawn)	.	.	.	.	.	-
Cc1nc(SCc2ccccc2F)c2oc3ccccc3c2n1	-	-	-	-	13µM	-
COCCNC(=O)c1cc(-c2ccccc2)sc1N	-	?	-	-	?	?
O=c1c2ccccc2nc(SCCN2CCCCC2)n1CCc1ccccc1	?	?	-60	15µM	21µM	-
Cc1cc(C)nc(NC2=NCC(=O)N2c2ccc(C)c(Cl)c2)n1	.	.	.	.	.	-
O=C(Nc1ccccc1Cl)c1cnccn1	-	-	-	-	-	-
CCOC(=O)[C@]12CCCC=C1N(CCC1=CCCCC1)C(=O)[C@H](CC(=O)NCc1cccc(C(F)(F)F)c1)C2	?	18µM	-	?	?	-
CC(O)c1nc2ccccc2n1CCCOc1ccccc1 (stereo not drawn)	-	?	-	-	16.4µM	-
CCOC(=O)C1(CC2CC2)CCN(C(=O)c2cccnc2C)CC1	-	-	-	-	?	-
CCC1CN(C(=O)N2CCC(C(=O)Nc3ccccc3OC)CC2)c2ccccc2O1 (stereo not drawn)	-	18µM	-	-	?	-
CCN(CC)c1nc(N)c2c(N)nc(OC)cc2c1C#N	-	15µM	-	-	23µM	-
COC(=O)Nc1nc(C)c(C(=O)c2ccccc2)s1	?	8.2µM	-	?	12µM	-
Cc1c(C)c2c(OCC(=O)NCc3ccncc3)cc3c(c2oc1=O)CCC(C)(C)O3	-	?	-	-	?	-
O=C(COc1ccc2ccccc2c1)Nc1ccc(Cc2ccncc2)cc1	-	?	-	-	?	-
COc1ccc(NC(C)C(=O)Nc2cc(C(F)(F)F)ccc2N2CCOCC2)c(OC)c1 (stereo not drawn)	-	?	-	-	23µM	-
Cc1ccc(N2CCN(S(=O)(=O)c3nnc(NC(=O)c4cccc(F)c4)s3)CC2)cc1	.	18µM	.	.	15µM	-
COc1ccc(CCn2c(=O)c3cccnc3n(CC(=O)Nc3c(C)cccc3C)c2=O)cc1OC	.	-	.	.	-	-
CCC(CC)C(=O)N(C)c1c(C)nc2c(OCc3cc(Cl)cc(Cl)c3)cccn12	?	?	-	?	?	-
Cc1ccc2c(cnn2C(=O)CCCC(=O)NCc2ccc(Cl)cc2)c1	?	23µM	-	?	?	-
O=C(NC(Cc1c[nH]c2ccccc12)C(=O)Nc1ccc(OC(F)(F)F)cc1)c1cccs1 (stereo not drawn)	?	?	-67.9	20.6µM	?	-
Cc1nn(CC(=O)Nc2ccccc2F)c(=O)c2c(C)n(-c3ccc(Cl)cc3)nc12	.	23µM	.	.	?	?
CCOn1c(=O)c[n+]([O-])c2ccccc21	-	-	-	-	-	-

Assay outcomes deposited in PubChem BioAssay by National Center for Advancing Translational Sciences (NCATS).
